Inconclusive results are not listed. Active and inactive are the calls of the source. Calls come from the whole dose curve; as a rule, active = well fitted cell-killing curve with a large enough effect; inconclusive = small, poorly fitted or top-dose-only effect, or effect the other way; inactive = flat fitted curve, though single readings scatter.
Assays:
Assay in all cases: Primary qHTS to identify gynecologic anti-cancer compounds using libraries of approved drugs and bioactive compounds (AID 1345084); note: nearly all actives have a fitted effect of over 55% in size
[1] = test system: C33A; settings: Gynecologic cancer cell panel viability, ATPlite luminescence, 48 h; series mostly up to 57.5 µM
In short: (§1)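 Five-concentration response, 48 h; readout is ATP-driven luciferase luminescence.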

[2] = test system: CAOV3; settings: Gynecologic cancer cell panel viability, ATPlite luminescence, 48 h; series mostly up to 57.5 µM
In short: as §1

[3] = test system: CASKI; settings: Gynecologic cancer cell panel viability, ATPlite luminescence, 48 h; series mostly up to 57.5 µM
In short: as §1

[4] = test system: Es-2; settings: Gynecologic cancer cell panel viability, ATPlite luminescence, 48 h; series mostly up to 57.5 µM
In short: as §1

[5] = test system: HeLa; settings: Gynecologic cancer cell panel viability, ATPlite luminescence, 48 h; series mostly up to 57.5 µM
In short: as §1

[6] = test system: Hek293T; settings: Gynecologic cancer cell panel viability, ATPlite luminescence, 48 h, control line for the selectivity index; series mostly up to 57.5 µM
In short: as §1

[7] = test system: JEG-3; settings: Gynecologic cancer cell panel viability, ATPlite luminescence, 48 h; series mostly up to 57.5 µM
In short: as §1

[8] = test system: OV90; settings: Gynecologic cancer cell panel viability, ATPlite luminescence, 48 h; series mostly up to 57.5 µM
In short: as §1

[9] = test system: PA-1; settings: Gynecologic cancer cell panel viability, ATPlite luminescence, 48 h; series mostly up to 57.5 µM
In short: as §1

[10] = test system: SKOV3; settings: Gynecologic cancer cell panel viability, ATPlite luminescence, 48 h; series mostly up to 57.5 µM
In short: as §1

[11] = test system: Tov-21-G; settings: Gynecologic cancer cell panel viability, ATPlite luminescence, 48 h; series mostly up to 57.5 µM
In short: as §1

[12] = test system: Tov112D; settings: Gynecologic cancer cell panel viability, ATPlite luminescence, 48 h; series mostly up to 57.5 µM
In short: as §1

Measured: Potency

C=C(C)C1Cc2cc(C(=O)OC3OC(CO)C(O)C(O)C3O)ccc2O1 (stereo not given)
inactive: [1] | [2] | [3] | [4] | [5] | [6] | [7] | [8] | [9] | [10] | [11] | [12]

CC(CO)C1CCC2(C)CC3C(CO)CC(O)C3C(C)(O)C/C=C/12 (stereo not given)
inactive: [1] | [2] | [3] | [4] | [5] | [6] | [7] | [8] | [9] | [10] | [11] | [12]

CC1C(=O)CC2C3CCC(C(=O)O)C12CC3(C)CO (stereo not given)
inactive: [1] | [2] | [3] | [4] | [5] | [6] | [7] | [8] | [9] | [10] | [11] | [12]

COc1c2cc(c(O)c1OC)-c1cc(ccc1O)CCC(O)CCCC2 (stereo not given)
inactive: [1] | [2] | [3] | [4] | [5] | [6] | [7] | [8] | [9] | [10] | [11] | [12]

CC(=O)OC[C@@]12C(=O)C[C@@H](C)[C@]3(C[C@@H](c4ccoc4)O[C@H]3OC(C)=O)[C@H]1CCC[C@]21CO1
inactive: [1] | [2] | [3] | [4] | [5] | [6] | [7] | [8] | [9] | [10] | [11] | [12]

CC(=O)O[C@@H]1c2c3c(cc(O)c2C(=O)O[C@@H]1C)O[C@@]1(C)[C@@H](O)C[C@H]2C(C)(C)C(=O)C=C[C@]2(C)[C@@H]1C3
inactive: [1] | [2] | [3] | [4] | [5] | [6] | [7] | [8] | [9] | [10] | [11] | [12]

CC(=O)NC1C(OC(C)(C)C2CCC3(C)C=C(C4CCC5C4(C)CC(O)C4OC(C(C)(C)O)CCC45C)CCC3O2)OC(CO)C(O)C1O (stereo not given)
inactive: [1] | [2] | [3] | [4] | [5] | [6] | [7] | [8] | [9] | [10] | [11] | [12]

CC1=C(C)C(=O)OC(C(C)C2CCC3C4C5OC5C5(O)CC(OC6OC(CO)C(OC7OC(C)C(O)C(O)C7O)C(O)C6O)CC(O)C5(C)C4CCC23C)C1 (stereo not given)
inactive: [1] | [2] | [3] | [4] | [5] | [6] | [7] | [8] | [9] | [10] | [11] | [12]

C=C[C@@H]1[C@H](O[C@@H]2O[C@H](CO)[C@@H](O)[C@H](O)[C@H]2O)OC=C(C(=O)O)[C@H]1CCOC(=O)/C=C/c1ccc(O)c(O)c1
inactive: [1] | [2] | [3] | [4] | [5] | [6] | [7] | [8] | [9] | [10] | [11] | [12]

CC1CC(C(O)C(C)(C)O)OC2CC3(C)C4(C)CCC5C(C)(C)C(=O)CCC5(C)C4CCC3(O)C12O (stereo not given)
inactive: [1] | [2] | [3] | [4] | [5] | [6] | [7] | [8] | [9] | [10] | [11] | [12]

CNS(=O)(=O)CC1CCC(N(C)c2ncnc3[nH]ccc23)CC1 (stereo not given)
inactive: [1] | [2] | [3] | [4] | [5] | [6] | [7] | [8] | [9] | [10] | [11] | [12]

COc1cc(C)c(C(=O)O[C@H]2[C@@H](OC(C)=O)[C@H](n3ccc(=O)[nH]c3=O)O[C@@H]2CO)c(OC)c1
inactive: [1] | [2] | [3] | [4] | [5] | [6] | [7] | [8] | [9] | [10] | [11] | [12]

C=C1C[C@]23C[C@H]1CC[C@H]2[C@@]1(C)CCC[C@@]2(C)C(=O)O[C@@H]([C@@H]3O)[C@@H]12
inactive: [1] | [2] | [3] | [4] | [5] | [6] | [7] | [8] | [9] | [10] | [11] | [12]

COc1cc(O)cc(C)c1C(=O)OC1C(CO)OC(OC2C(O)C(O)C(O)C(O)C2O)C(O)C1O (stereo not given)
inactive: [1] | [2] | [3] | [4] | [5] | [6] | [7] | [8] | [9] | [10] | [11] | [12]

COc1cc(O)c([C@@H](CC(=O)N2CC(C)CC(C)C2)c2ccc3c(c2)OCO3)c(OC)c1 (stereo not given in full)
inactive: [1] | [2] | [3] | [4] | [5] | [6] | [7] | [8] | [9] | [10] | [11] | [12]
